Columns and labels:
[1] = target: Tyrosine-protein kinase Fyn (Homo sapiens) (UniProt P06241); details: at 1 µM
[2] = target: Tyrosine-protein kinase HCK (Homo sapiens) (UniProt P08631); details: at 0.1 µM
[3] = target: Tyrosine-protein kinase HCK (Homo sapiens) (UniProt P08631); details: at 1 µM
[4] = target: Insulin-like growth factor 1 receptor (Homo sapiens) (UniProt P08069); details: at 0.1 µM
[5] = target: Insulin-like growth factor 1 receptor (Homo sapiens) (UniProt P08069); details: at 1 µM
[6] = target: Insulin receptor (Homo sapiens) (UniProt P06213); details: at 0.1 µM
[7] = target: Insulin receptor (Homo sapiens) (UniProt P06213); details: at 1 µM
[8] = target: Insulin receptor-related protein (Homo sapiens) (UniProt P14616); details: at 0.1 µM
Insulin receptor-related protein (Homo sapiens), sequence (P14616 27-742 limits assumed): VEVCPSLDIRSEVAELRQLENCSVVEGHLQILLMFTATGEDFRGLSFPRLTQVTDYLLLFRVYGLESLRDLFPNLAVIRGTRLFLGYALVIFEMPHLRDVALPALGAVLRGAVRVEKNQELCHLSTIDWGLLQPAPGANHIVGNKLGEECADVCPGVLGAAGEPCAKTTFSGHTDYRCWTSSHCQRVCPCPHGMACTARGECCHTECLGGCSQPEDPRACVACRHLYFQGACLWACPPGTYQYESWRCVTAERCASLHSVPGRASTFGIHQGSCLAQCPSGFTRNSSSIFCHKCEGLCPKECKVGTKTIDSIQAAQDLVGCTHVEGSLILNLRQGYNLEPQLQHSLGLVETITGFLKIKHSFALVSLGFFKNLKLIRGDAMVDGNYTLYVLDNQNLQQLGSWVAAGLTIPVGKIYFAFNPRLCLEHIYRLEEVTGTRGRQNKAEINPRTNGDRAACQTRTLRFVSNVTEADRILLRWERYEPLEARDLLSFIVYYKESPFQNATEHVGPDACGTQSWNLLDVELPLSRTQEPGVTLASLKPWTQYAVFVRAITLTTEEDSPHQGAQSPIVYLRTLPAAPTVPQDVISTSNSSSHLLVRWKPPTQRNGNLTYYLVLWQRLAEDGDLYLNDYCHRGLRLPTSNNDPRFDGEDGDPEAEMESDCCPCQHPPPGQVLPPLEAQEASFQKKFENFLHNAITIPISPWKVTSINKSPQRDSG
Insulin receptor-related protein (Homo sapiens), sequence (P14616 747-1297 limits assumed): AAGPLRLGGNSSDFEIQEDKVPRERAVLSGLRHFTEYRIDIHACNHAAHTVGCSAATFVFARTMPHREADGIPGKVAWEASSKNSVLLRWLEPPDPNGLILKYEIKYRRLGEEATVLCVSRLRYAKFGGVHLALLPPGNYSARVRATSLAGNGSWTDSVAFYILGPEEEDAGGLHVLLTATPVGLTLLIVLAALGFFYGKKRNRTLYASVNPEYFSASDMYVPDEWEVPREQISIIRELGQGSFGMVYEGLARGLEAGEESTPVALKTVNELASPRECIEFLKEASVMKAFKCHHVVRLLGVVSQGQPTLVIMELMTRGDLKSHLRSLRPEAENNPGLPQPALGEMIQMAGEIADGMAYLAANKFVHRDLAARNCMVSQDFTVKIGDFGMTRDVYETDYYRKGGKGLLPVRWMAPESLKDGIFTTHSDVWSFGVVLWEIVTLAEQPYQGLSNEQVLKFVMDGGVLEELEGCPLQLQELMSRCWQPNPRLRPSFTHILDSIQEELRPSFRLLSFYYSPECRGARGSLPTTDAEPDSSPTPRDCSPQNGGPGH

[9] = target: Insulin receptor-related protein (Homo sapiens) (UniProt P14616); details: at 1 µM
[10] = target: T1, Tyrosine-protein kinase ITK/TSK (Homo sapiens) (UniProt Q08881); details: at 0.1 µM
T1 sequence (whole entry): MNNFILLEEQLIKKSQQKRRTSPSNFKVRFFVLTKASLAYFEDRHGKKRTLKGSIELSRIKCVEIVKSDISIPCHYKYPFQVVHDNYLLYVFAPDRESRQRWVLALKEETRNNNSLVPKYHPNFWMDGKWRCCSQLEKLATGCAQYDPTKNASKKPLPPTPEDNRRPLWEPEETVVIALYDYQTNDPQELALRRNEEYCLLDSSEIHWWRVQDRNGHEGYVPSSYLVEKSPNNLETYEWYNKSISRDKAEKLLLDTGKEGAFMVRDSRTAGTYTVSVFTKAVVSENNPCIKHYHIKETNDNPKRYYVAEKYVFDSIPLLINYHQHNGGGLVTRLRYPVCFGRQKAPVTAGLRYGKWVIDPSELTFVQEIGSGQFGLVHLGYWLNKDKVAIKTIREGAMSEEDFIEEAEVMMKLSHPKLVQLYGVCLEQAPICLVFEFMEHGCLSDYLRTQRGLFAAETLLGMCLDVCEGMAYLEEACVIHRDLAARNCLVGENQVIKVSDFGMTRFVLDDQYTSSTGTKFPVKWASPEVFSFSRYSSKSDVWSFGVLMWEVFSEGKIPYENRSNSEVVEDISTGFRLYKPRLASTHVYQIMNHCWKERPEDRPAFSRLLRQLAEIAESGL

[11] = target: T1, Tyrosine-protein kinase ITK/TSK (Homo sapiens); details: at 1 µM
[12] = target: Tyrosine-protein kinase JAK1 (Homo sapiens) (UniProt P23458); details: at 0.1 µM
Tyrosine-protein kinase JAK1 (Homo sapiens), sequence (P23458 whole entry): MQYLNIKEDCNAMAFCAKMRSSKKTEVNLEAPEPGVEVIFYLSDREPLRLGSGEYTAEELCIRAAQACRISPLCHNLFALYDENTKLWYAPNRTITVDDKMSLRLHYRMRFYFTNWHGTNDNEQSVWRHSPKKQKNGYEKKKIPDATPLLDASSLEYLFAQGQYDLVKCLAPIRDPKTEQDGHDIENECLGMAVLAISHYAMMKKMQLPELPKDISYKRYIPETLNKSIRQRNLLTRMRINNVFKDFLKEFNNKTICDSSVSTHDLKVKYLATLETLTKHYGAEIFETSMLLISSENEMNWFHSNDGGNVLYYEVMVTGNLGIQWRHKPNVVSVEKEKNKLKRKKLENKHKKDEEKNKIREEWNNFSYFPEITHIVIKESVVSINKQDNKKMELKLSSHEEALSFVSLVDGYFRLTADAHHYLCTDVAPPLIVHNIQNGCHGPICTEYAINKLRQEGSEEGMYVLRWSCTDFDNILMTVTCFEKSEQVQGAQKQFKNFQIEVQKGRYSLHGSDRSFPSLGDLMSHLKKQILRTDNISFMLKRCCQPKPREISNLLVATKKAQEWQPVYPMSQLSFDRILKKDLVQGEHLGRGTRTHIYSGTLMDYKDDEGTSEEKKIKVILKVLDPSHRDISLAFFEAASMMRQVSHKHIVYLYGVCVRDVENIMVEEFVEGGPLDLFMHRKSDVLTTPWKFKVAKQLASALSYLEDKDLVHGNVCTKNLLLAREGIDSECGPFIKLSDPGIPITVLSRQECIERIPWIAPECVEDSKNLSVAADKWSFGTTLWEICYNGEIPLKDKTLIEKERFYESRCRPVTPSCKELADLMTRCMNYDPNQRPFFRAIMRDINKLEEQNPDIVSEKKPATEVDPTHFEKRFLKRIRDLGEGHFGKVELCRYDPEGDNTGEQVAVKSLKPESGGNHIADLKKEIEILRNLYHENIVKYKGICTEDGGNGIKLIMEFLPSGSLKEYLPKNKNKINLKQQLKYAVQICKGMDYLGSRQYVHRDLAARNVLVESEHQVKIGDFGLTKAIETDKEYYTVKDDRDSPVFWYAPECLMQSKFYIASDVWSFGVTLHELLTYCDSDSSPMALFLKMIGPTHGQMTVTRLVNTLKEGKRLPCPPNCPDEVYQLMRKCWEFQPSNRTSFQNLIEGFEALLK

[13] = target: Tyrosine-protein kinase JAK1 (Homo sapiens) (UniProt P23458); details: at 1 µM
[14] = target: Tyrosine-protein kinase JAK2 (Homo sapiens) (UniProt O60674); details: at 0.1 µM
Tyrosine-protein kinase JAK2 (Homo sapiens), sequence (O60674 whole entry): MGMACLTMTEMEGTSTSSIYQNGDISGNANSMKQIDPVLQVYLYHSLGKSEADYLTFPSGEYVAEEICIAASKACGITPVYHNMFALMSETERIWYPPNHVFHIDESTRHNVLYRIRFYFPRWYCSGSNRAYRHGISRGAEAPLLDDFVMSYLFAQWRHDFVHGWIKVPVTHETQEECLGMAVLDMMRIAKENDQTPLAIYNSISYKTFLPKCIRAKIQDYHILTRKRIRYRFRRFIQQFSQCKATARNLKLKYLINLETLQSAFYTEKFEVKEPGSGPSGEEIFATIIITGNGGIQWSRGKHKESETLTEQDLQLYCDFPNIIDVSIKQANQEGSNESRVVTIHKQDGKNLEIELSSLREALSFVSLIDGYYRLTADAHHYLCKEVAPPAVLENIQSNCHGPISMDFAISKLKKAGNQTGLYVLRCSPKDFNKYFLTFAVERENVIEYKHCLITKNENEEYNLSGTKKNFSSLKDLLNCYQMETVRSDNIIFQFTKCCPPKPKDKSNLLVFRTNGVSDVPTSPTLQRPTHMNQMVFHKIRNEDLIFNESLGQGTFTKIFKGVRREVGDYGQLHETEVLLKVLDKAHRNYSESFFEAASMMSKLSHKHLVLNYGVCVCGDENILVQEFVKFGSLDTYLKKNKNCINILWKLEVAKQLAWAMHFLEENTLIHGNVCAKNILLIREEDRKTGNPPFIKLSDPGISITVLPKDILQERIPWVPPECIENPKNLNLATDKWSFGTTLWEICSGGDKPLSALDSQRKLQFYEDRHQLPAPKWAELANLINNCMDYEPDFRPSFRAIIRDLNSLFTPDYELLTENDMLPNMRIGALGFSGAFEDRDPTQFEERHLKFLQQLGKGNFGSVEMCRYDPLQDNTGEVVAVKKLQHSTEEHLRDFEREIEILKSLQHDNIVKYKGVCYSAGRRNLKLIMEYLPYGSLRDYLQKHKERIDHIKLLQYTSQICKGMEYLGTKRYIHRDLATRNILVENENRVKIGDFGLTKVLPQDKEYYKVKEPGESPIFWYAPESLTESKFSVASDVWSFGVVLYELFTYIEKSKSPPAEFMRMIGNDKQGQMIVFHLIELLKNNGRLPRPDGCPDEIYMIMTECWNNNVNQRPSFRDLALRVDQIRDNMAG

[15] = target: Tyrosine-protein kinase JAK2 (Homo sapiens) (UniProt O60674); details: at 1 µM
[16] = target: T2, Tyrosine-protein kinase JAK3 (Homo sapiens) (UniProt P52333); details: at 0.1 µM
T2 sequence (whole entry): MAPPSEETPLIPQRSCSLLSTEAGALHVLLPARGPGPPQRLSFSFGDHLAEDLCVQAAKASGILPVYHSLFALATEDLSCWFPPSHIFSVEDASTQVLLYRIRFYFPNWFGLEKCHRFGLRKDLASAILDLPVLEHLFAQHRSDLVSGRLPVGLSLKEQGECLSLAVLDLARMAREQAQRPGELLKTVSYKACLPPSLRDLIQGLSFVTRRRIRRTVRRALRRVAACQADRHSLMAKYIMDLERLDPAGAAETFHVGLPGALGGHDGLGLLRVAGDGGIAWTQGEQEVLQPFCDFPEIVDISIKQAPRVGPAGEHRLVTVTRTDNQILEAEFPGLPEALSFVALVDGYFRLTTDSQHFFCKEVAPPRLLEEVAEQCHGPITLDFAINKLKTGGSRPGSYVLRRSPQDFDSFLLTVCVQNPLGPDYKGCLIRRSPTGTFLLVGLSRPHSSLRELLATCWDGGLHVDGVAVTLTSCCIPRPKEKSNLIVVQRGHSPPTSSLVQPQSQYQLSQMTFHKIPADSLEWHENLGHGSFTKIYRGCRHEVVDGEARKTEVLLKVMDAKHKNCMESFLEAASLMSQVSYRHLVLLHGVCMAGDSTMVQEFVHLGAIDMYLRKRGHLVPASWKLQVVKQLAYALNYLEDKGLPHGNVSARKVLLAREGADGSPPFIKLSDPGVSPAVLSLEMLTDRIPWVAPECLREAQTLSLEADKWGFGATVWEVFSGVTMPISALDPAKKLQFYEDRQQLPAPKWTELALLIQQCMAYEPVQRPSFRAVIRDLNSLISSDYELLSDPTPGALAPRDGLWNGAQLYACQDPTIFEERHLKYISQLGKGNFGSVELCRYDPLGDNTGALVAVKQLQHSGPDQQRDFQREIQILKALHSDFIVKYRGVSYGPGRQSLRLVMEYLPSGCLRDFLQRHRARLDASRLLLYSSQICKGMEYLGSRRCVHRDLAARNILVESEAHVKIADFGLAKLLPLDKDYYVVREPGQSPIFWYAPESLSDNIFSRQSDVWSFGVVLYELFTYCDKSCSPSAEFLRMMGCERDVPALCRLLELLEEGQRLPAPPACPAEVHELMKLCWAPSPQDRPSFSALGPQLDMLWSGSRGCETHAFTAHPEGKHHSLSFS

[17] = target: T2, Tyrosine-protein kinase JAK3 (Homo sapiens); details: at 1 µM
[18] = target: Vascular endothelial growth factor receptor 2 (Homo sapiens) (UniProt P35968); details: at 0.1 µM
[19] = target: Vascular endothelial growth factor receptor 2 (Homo sapiens) (UniProt P35968); details: at 1 µM
[20] = target: Mast/stem cell growth factor receptor Kit (Homo sapiens) (UniProt P10721); details: at 0.1 µM;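 also: values are mean inhibition of KIT, from the GSK PKIS dataset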

Tyrosine-protein kinase HCK (Homo sapiens), sequence (P08631 2-526 limits assumed): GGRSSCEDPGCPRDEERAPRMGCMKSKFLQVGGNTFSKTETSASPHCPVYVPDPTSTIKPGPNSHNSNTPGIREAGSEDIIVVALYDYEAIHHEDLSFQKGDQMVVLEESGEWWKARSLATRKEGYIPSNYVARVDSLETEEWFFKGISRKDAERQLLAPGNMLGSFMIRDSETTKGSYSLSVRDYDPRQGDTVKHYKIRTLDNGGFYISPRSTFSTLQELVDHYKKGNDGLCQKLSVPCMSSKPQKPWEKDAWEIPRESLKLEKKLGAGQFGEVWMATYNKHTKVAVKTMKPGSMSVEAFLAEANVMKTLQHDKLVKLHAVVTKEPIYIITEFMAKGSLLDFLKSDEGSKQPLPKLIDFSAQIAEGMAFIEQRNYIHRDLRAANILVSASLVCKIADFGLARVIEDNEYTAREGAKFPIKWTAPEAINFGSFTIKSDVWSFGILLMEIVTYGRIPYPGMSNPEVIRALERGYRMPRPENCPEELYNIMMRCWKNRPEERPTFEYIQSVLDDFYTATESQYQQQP
Tyrosine-protein kinase Fyn (Homo sapiens), sequence (P06241 2-537 limits assumed): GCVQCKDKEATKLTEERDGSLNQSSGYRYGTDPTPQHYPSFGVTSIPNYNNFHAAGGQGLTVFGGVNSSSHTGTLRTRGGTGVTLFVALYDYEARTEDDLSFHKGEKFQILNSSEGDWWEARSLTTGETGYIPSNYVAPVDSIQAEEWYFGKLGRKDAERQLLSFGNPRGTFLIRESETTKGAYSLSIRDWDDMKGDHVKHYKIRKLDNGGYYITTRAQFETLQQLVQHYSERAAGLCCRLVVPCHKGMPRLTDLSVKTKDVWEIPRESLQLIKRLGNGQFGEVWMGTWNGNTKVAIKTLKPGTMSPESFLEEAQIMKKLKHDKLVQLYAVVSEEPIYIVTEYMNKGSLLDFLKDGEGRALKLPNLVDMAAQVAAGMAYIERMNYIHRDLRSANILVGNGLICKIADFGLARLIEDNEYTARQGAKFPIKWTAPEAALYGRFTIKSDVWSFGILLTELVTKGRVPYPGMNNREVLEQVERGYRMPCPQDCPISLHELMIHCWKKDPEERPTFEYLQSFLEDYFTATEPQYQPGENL

SMILES	inhibition [1] [%]	inhibition [2] [%]	inhibition [3] [%]	inhibition [4] [%]	inhibition [5] [%]	inhibition [6] [%]	inhibition [7] [%]	inhibition [8] [%]	inhibition [9] [%]	inhibition [10] [%]	inhibition [11] [%]	inhibition [12] [%]	inhibition [13] [%]	inhibition [14] [%]	inhibition [15] [%]	inhibition [16] [%]	inhibition [17] [%]	inhibition [18] [%]	inhibition [19] [%]	inhibition [20] [%]
COc1cccc(-n2ncc3c(N/N=C/c4cccc(F)c4)ncnc32)c1	31.5	5.13	20.8	-6.82	-4.04	6.33	5.41	0.81	0.48	-3.25	-2.13	2.37	2.01	1.22	1.44	-4.29	0.79	10.1	34.1	3.25
COC(=O)Nc1nc2cc(Oc3cccc(NC(=O)Nc4cc(C(F)(F)F)ccc4F)c3)ccc2[nH]1	7.79	1.11	7.7	-1.77	-0.89	2.67	2.78	-1.56	-0.86	0.34	0.67	0.78	4.36	-0.5	-0.07	1.1	2.02	19.1	63.5	4.16
COc1cc2ncn(-c3cc(O[C@H](C)c4ccccc4Cl)c(C(N)=O)s3)c2cc1OC	8.81	11.7	51.8	2.5	3.13	2.07	4.73	1.49	2.98	2.64	8.66	8.61	21.9	1.66	6.6	0.32	25.9	36.4	72.5	7.11
CC1=C(C(=O)Nc2ccc3[nH]ncc3c2)C(c2ccc(F)cc2)NC(=O)N1 (stereo not given)	4.69	3.04	2.81	9.13	8.59	4.97	4.22	0.88	0.72	0.65	1.33	14.4	70.3	2.59	35.1	1.07	30.8	4.24	12.3	5.14
COc1ccc(-c2coc3ncnc(N)c23)cc1	2.02	5.63	8.51	1.64	2.38	5.22	6.33	1.82	1.27	1.41	1.48	0.98	2.67	1.71	2.08	-1.56	2.35	6.15	9	5.17
CCN1CCC(CC(=O)Nc2n[nH]c3nc(-c4cccs4)c(Br)cc23)CC1	-1.4	-0.44	0.93	-1.09	1.31	-0.61	-1.43	-2.33	0.01	-0.21	0.48	-7.81	-3.93	-1.09	-2.38	0.48	2.19	1.49	15.5	-4.07

— ChEMBL document CHEMBL1961873, “Compounds: GSK PKIS; Assays: Nanosyn kinase panel” (2012)
